Sampled rows, rich in hits. Any-hit rate of the full collection: about 3.4%.
proKLK7 act: activates the human kallikrein-7 zymogen; purified proKLK7, EDANS-DABCYL substrate fluorescence; 100% is mature enzyme control, 0% vehicle; activation, % at 7 µM; 370,000 tested, 0.9% active; AID 652039;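 active = activation above the mean of all tested compounds plus 3 SD, computed per campaign excluding outliers beyond control limits, cut at about 13% in these data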
HGIII-sPLA2 inh: Inhibits HGIII-sPLA2 liposome hydrolysis, primary screen. QFRET BODIPY PC-A2 liposome hydrolysis, fluorescence. inhibition, % at 12.2 µM. 370,000 tested, 0.56% active. AID 743126;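 active = inhibition above mean plus 3 SD of compounds lying within the high and low control bounds, cut at about 19% in these data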
ADAM10 inh: ADAM10 inhibition, QFRET primary screen; recombinant ADAM10, EDANS/DABCYL FRET peptide cleavage, 3 h; inhibition, % at 7 µM; 370,000 tested, 0.62% active;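 active = inhibition above a per-campaign cutoff equal to the mean of compounds falling between control-based bounds plus 3 SD, cut at about 20% in these data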
PLCg1 inh: PLC-gamma1 (human) inhibition, primary screen. purified PLC-gamma1, fluorogenic substrate, fluorescence. inhibition, % at 12.2 µM. 370,000 tested, 0.84% active; in the data active = inhibition above about 9.5%
PLC-beta3 inh: PLC-beta3 (human) inhibition, primary screen; inhibition, % at 12.2 µM; Purified PLC-beta3, fluorogenic substrate, fluorescence; AID 720704; 370,000 tested, 0.18% active; Q01970
ADAM17 inh: inhibits human ADAM17 | AID 720648 | P78536 | 370,000 tested, 0.83% active | inhibition, % at 6.95 µM | recombinant ADAM17, EDANS/DABCYL FRET peptide cleavage;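 active = inhibition above the mean of compounds lying between control limits plus 3 SD, set per campaign, cut at about 8.5% in these data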
ADAM10 confirm: confirmation of inhibitors of human ADAM10; shares compounds with ADAM10 inh; ADAM10 QFRET peptide cleavage, EDANS fluorescence; inhibition, % at 6.95 µM; 2,100 tested, 1% active; AID 743208;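 active = inhibition above about 20% chosen separately for each screening run, limit read from the data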
ADAM17 counter: counter-screen for ADAM10 exosite inhibitors: inhibitors of human ADAM17. shares compounds with ADAM10 inh. ADAM17 QFRET peptide cleavage, EDANS fluorescence. inhibition, % at 6.95 µM. 2,100 tested, 0.5% active. AID 743214;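 active = mean triplicate inhibition above the solvent-only control wells' mean plus 3 SD, cut at about 12% in these data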
ADAM10 ctr: inhibits human ADAM10 in ADAM17 exosite counter-screen. AID 743256. inhibition, % at 6.95 µM. 2,900 tested, 47% active. shares compounds with ADAM17 inh. recombinant ADAM10, EDANS/DABCYL FRET peptide cleavage, 3 h;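 active = mean inhibition over the triplicate runs exceeds the activity threshold set in the earlier primary screen, cut at about 20% in these data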
ADAM17 confirm: confirmation of inhibitors of human ADAM17; shares compounds with ADAM17 inh; recombinant ADAM17, EDANS/DABCYL QFRET peptide cleavage; inhibition, % at 6.95 µM; 2,900 tested, 65% active; AID 743257;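 active = mean inhibition across replicates above the hit cutoff set in the primary screen, cut at about 8.5% in these data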
PLCg1 ctr: counter-screen for PLC-beta3 inhibitors: inhibitors of human PLC-gamma1 | shares compounds with PLCg1 inh | purified PLC-gamma1, fluorogenic substrate, fluorescence | inhibition, % at 12.3 µM | 3,300 tested, 3.1% active | AID 743258; in the data active = inhibition above about 9.5%
PLCb3 confirm: confirmation of human PLC-beta3 inhibitors; inhibition, % at 12.3 µM; purified PLC-beta3, fluorogenic substrate fluorescence; shares compounds with PLCg1 inh; 3,300 tested, 1% active
A number is an active result; – = inactive; · = no result shown. Cut-off read from the data, not from the text of the source, unless noted: active = inhibition above about 11%; inactive = the rest.

SMILES	proKLK7 act	HGIII-sPLA2 inh	ADAM10 inh	PLCg1 inh	PLC-beta3 inh	ADAM17 inh	ADAM10 confirm	ADAM17 counter	ADAM10 ctr	ADAM17 confirm	PLCg1 ctr	PLCb3 confirm
Cc1ccc2nc3sc(C(=O)N4CCN(C)CC4)cc3cc2c1	·	–	–	–	–	–	·	·	·	·	·	·
C=CCC[C@H](Cc1ccc(F)cc1)C(=O)OC[C@@H](Cc1c[nH]c2ccccc12)NC(=O)[C@H](CC=C)CC(=O)N(CCO)Cc1ccccc1	–	–	43	12	–	25	–	–	61	35	–	–
O=C(Nc1nc2ncccn2c1-c1ccc(F)c(F)c1)c1ccccc1	–	–	–	–	–	–	·	·	·	·	·	·
CCN(CC(=O)NCc1cccs1)C(=O)c1cccc(S(=O)(=O)Nc2ccc(OC)cc2)c1	–	–	–	–	–	–	·	·	·	·	·	·
C=CC[C@@H](CC(=O)N(CCO)Cc1ccccc1)C(=O)NC[C@H](OC(=O)[C@@H](CC=C)Cc1ccc(F)cc1)c1ccccc1	–	–	26	10	–	13	–	–	34	19	–	–
CCOC(=O)c1ccc(N/C(=N\S(=O)(=O)c2ccccc2C)c2ccccc2)cc1	–	–	21	10	–	–	–	–	·	·	–	–
CC(=O)O[C@@H]1CCC[C@@]2(C(=O)N(Cc3ccccc3)c3ccc(-c4c(C)noc4C)cc32)[C@H]1NC(=O)CCc1ccccc1	–	–	23	–	–	10	–	–	–	11	·	·
CN(C)C1=NCCN1CC1CCCCCC1	–	–	–	–	–	–	·	·	·	·	·	·
Oc1cc(-n2cccn2)c(O)cc1-n1cccn1	–	–	–	–	–	–	·	·	·	·	·	·
O=C(Cn1nnc(-c2ccccc2)n1)Nc1ccccc1N1CCOCC1	–	–	–	–	–	–	·	·	·	·	·	·
C=CC[C@@H](CC(=O)N(CCO)Cc1ccccc1)C(=O)N[C@H](COC(=O)[C@@H](CC=C)CC(=O)OC(C)(C)C)Cc1c[nH]c2ccccc12	–	–	25	9.6	–	14	–	–	33	16	–	–
Nc1ccccc1Sc1ccc(C(=O)c2ccccc2C(=O)O)cc1[N+](=O)[O-]	–	–	–	–	–	9.0	·	·	–	–	·	·
COc1ccc(S(=O)(=O)Nc2cccc3c2O[C@H](CN(C)Cc2ccc(Cl)c(Cl)c2)[C@@H](C)CN([C@H](C)CO)C3=O)cc1	–	–	–	–	–	–	·	·	·	·	·	·
C=CCC[C@H](Cc1ccc(F)cc1)C(=O)OC[C@H](Cc1c[nH]c2ccccc12)NC(=O)[C@@H](CC=C)CC(=O)N[C@H](CO)Cc1ccccc1	–	–	30	12	–	12	–	–	38	22	–	–
Cc1cccc(-n2cc(CN(C)Cc3nccn3C)c(-c3cccc(F)c3)n2)c1	–	–	24	11	–	11	–	–	–	10	–	–
CC1(CCc2ccccc2)NC(=O)N(CC(=O)Nc2c(F)cccc2F)C1=O (stereo unspecified)	–	–	–	–	–	–	·	·	·	·	·	·

Assay outcomes from PubChem BioAssay.
